{
  "source": "PubChem BioAssay (NCATS)",
  "note": "Inconclusive results are not listed. Active and inactive are the calls of the source. The call rests on the fitted dose curve; in most records, active means well fitted inhibition curve with a large enough effect; inconclusive means small, poorly fitted or top-dose-only effect; inactive means flat fitted curve, though single readings scatter. Where a SMILES comes first, the peptide text is derived from it. Bridges are numbered along the chain shown (N, C = ends). [ ]: non-standard residue; d: D form. The star is where a group is joined. X1 = CC[C@@H](C)[C@@H](N)C1=N[C@H](C(=O)*)CS1; d(aIle) = CC[C@H](C)[C@@H](N)C(=O)O; dOrn = NCCC[C@@H](N)C(=O)O",
  "data": [
    {"biological_target": "Voltage-gated inwardly rectifying potassium channel KCNH2 (Homo sapiens) (UniProt Q12809)", "sequence (Q12809 whole entry, looked up)": "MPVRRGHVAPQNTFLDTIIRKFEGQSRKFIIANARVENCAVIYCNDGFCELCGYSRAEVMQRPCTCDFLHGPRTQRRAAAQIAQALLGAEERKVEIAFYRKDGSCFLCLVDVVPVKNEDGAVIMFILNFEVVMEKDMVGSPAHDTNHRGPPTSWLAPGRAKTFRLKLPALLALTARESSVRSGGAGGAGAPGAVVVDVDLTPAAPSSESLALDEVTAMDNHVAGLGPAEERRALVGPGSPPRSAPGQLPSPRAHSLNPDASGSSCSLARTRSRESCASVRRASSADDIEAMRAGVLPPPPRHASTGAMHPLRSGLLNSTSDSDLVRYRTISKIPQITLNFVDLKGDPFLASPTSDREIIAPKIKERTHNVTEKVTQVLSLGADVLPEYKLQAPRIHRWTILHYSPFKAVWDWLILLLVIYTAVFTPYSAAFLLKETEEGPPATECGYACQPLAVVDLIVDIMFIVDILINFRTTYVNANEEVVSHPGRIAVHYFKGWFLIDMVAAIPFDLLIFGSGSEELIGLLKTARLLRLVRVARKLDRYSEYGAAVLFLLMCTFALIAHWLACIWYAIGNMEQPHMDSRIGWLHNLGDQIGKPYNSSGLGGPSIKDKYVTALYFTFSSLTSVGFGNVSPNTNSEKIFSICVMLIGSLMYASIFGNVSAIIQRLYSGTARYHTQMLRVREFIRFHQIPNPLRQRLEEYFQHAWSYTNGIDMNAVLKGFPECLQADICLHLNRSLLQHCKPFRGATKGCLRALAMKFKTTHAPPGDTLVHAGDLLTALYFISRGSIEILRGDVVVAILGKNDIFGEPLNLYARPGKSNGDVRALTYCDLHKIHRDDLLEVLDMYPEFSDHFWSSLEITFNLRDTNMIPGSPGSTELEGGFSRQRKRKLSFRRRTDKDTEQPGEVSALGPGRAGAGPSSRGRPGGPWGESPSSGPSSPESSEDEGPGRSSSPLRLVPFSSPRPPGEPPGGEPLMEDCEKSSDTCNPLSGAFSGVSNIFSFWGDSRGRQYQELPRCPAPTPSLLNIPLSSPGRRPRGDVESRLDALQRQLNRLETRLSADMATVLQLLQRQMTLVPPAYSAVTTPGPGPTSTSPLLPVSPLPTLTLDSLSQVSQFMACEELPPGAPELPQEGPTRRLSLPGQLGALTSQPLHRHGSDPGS", "assay": "qHTS Assay for Small Molecule Inhibitors of the Human hERG Channel Activity (AID 588834);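 further: lower thallium flux fluorescence means stronger hERG block; nearly all actives have a fitted effect of over 50% in size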; further: potency means the concentration at half of the fitted maximal effect; on activity change, negative = inhibition: top concentration of the series differs between compounds; on the % scale 0 is the no-effect control and ±100 the full control effect", "conditions": "U2OS BacMam hERG, FluxOR thallium flux fluorescence; series mostly up to 46.1 µM; activity change, negative = inhibition: at the top concentration", "how_it_was_run": "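U2OS cells transduced with hERG via BacMam (MOI ~100), plated 2000/well, loaded with FluxOR thallium dye, compound ~10 min, then stimulation buffer; fluorescence decrease read kinetically; AC50 from Hill fits.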", "values": [
      {"smiles": "CN[C@@H]1[C@H](O[C@H]2[C@H](O[C@H]3[C@H](O)[C@@H](O)[C@H](N=C(N)N)[C@@H](O)[C@@H]3N=C(N)N)O[C@@H](C)[C@]2(O)CO)O[C@@H](CO)[C@H](O)[C@H]1O", "activity change, negative = inhibition": "17.2% (inactive)"},
      {"smiles": "Nc1nc(/C(=C/CC(=O)O)C(=O)N[C@@H]2C(=O)N3C(C(=O)O)=CCS[C@H]23)cs1", "activity change, negative = inhibition": "-3.49% (inactive)"},
      {"smiles": "CC(C)(CO)[C@@H](O)C(=O)NCCCC(=O)O", "activity change, negative = inhibition": "9.65% (inactive)"},
      {"smiles": "COc1ccc2cc([C@H](C)CO)ccc2c1", "activity change, negative = inhibition": "6.8% (inactive)"},
      {"smiles": "CN1CCN(C(c2ccccc2)c2ccc(Cl)cc2)CC1", "note": "(centres undefined)", "Potency": "5620 nM (active)"},
      {"smiles": "Cn1nnnc1SCC1=C(C(=O)O)N2C(=O)[C@@H](NC(=O)[C@H](O)c3ccccc3)[C@H]2SC1", "activity change, negative = inhibition": "6.43% [at 20.6 µM] (inactive)"},
      {"smiles": "C=C1CC[C@H](O)CC1=C/C=C1\\CCC[C@]2(C)[C@@H]([C@H](C)/C=C/[C@H](C)C(C)C)CC[C@@H]12", "activity change, negative = inhibition": "-9.25% (inactive)"},
      {"smiles": "C[N@+]12CCCC[C@@H]1CCC(=C(c1cccs1)c1cccs1)C2", "Potency": "2240 nM (active)"},
      {"smiles": "NC[C@@H]1CC[C@@H](N)[C@@H](O[C@H]2[C@H](O)[C@@H](O[C@H]3O[C@H](CO)[C@@H](O)[C@H](N)[C@H]3O)[C@H](N)C[C@@H]2N)O1", "activity change, negative = inhibition": "3.15% (inactive)"},
      {"smiles": "CCCCC/C=C\\CCC(=O)N[C@H]1[C@H](Oc2c3cc4cc2Oc2ccc(cc2Cl)[C@@H](O[C@@H]2O[C@H](CO)[C@@H](O)[C@H](O)[C@H]2NC(C)=O)[C@@H]2NC(=O)[C@H](NC(=O)[C@@H]4NC(=O)[C@H]4NC(=O)[C@@H](Cc5ccc(c(Cl)c5)O3)NC(=O)[C@H](N)c3ccc(O)c(c3)Oc3cc(O)cc4c3)c3ccc(O)c(c3)-c3c(O[C@H]4O[C@H](CO)[C@@H](O)[C@H](O)[C@@H]4O)cc(O)cc3[C@@H](C(=O)O)NC2=O)O[C@H](CO)[C@@H](O)[C@@H]1O", "activity change, negative = inhibition": "3.68% [at 20.6 µM] (inactive)"},
      {"smiles": "CCCC(=O)Nc1c(I)cc(I)c(CC(CC)C(=O)O)c1I", "note": "(centres undefined)", "activity change, negative = inhibition": "16.9% (inactive)"},
      {"smiles": "CCOC(=O)Oc1c(OC)cc(C(=O)O[C@@H]2C[C@@H]3CN4CCc5c([nH]c6cc(OC)ccc56)[C@H]4C[C@@H]3[C@H](C(=O)OC)[C@H]2OC)cc1OC", "Potency": "2240 nM (active)"},
      {"smiles": "OC[C@@H](O)C(O)[C@H](O)CO", "activity change, negative = inhibition": "-11.7% (inactive)"},
      {"smiles": "CO/N=C(\\C(=O)N[C@@H]1C(=O)N2C(C(=O)O)=C(CSc3nc(C)c(CC(=O)O)s3)CS[C@H]12)c1csc(N)n1", "activity change, negative = inhibition": "0.523% (inactive)"},
      {"smiles": "CC(C)(C)NCC(O)c1ccc(O)c(CO)n1", "note": "(centres undefined)", "activity change, negative = inhibition": "-25.2% (inactive)"},
      {"smiles": "CO/N=C(\\C(=O)N[C@@H]1C(=O)N2C(C(=O)O)=C(CSC(=O)c3ccco3)CS[C@H]12)c1csc(N)n1", "activity change, negative = inhibition": "1.24% (inactive)"},
      {"smiles": "C[S+](C)CCC(N)C(=O)O", "note": "(centres undefined)", "activity change, negative = inhibition": "-3.92% (inactive)"},
      {"smiles": "NS(=O)(=O)c1cc2c(cc1Cl)NC(Cc1ccccc1)NS2(=O)=O", "note": "(centres undefined)", "activity change, negative = inhibition": "0.179% (inactive)"},
      {"smiles": "CC(C)CCC[C@@H](C)[C@H]1CC(=O)C2=C3CC[C@H]4C[C@@H](O)CC[C@]4(C)[C@H]3CC[C@@]21C", "activity change, negative = inhibition": "-27.1% (inactive)"},
      {"smiles": "C=CC1=C(C(=O)O)N2C(=O)[C@@H](NC(=O)/C(=N/OCC(=O)O)c3csc(N)n3)[C@H]2SC1", "note": "(stereo in doubt)", "activity change, negative = inhibition": "1.33% [at 20.6 µM] (inactive)"},
      {"smiles": "C=CC[N@@+]12CC[C@@]34c5ccccc5N5/C=C6/[C@H]7C[C@H]8[C@@]9(CC[N@@+]8(CC=C)C/C7=C/CO)c7ccccc7N(/C=C(/[C@@H](C[C@@H]31)/C(=C\\CO)C2)[C@H]54)[C@@H]69", "activity change, negative = inhibition": "5.19% [at 20.6 µM] (inactive)"},
      {"smiles": "CN[C@@H]1[C@@H](O)[C@@H](O[C@@H]2[C@@H](O)[C@H](O[C@H]3O[C@H](CN)[C@@H](O)[C@H](O)[C@H]3O)[C@@H](N)C[C@H]2NC(=O)C(O)CN)OC[C@]1(C)O", "note": "(some centres undefined)", "activity change, negative = inhibition": "16.3% (inactive)"},
      {"smiles": "CCC(=O)OC(OP(=O)(CCCCc1ccccc1)CC(=O)N1C[C@H](C2CCCCC2)C[C@H]1C(=O)O)C(C)C", "note": "(some centres undefined)", "activity change, negative = inhibition": "-4.65% (inactive)"},
      {"smiles": "CCCCCCCCCCCCCCCCCCOCC(COP(=O)([O-])OCC[N+](C)(C)C)OC", "note": "(centres undefined)", "activity change, negative = inhibition": "5.61% (inactive)"},
      {"smiles": "C[C@@H]1NC(=O)[C@@H](N)CNC(=O)[C@H](C2CCNC(N)=N2)NC(=O)/C(=C/NC(N)=O)NC(=O)[C@H](CNC(=O)C[C@@H](N)CCCN)NC1=O", "note": "(some centres undefined)", "activity change, negative = inhibition": "23.3% (inactive)"},
      {"smiles": "CC(C)N1CCN(c2ccc(OC[C@H]3CO[C@](Cn4cncn4)(c4ccc(Cl)cc4Cl)O3)cc2)CC1", "Potency": "8910 nM (active)"},
      {"smiles": "CC[C@@H](C)[C@@H](N)C1=N[C@H](C(=O)N[C@@H](CC(C)C)C(=O)N[C@@H](CCC(=O)O)C(=O)N[C@@H](C(=O)N[C@@H]2CCCCNC(=O)[C@@H](CC(N)=O)NC(=O)[C@@H](CC(=O)O)NC(=O)[C@@H](Cc3cnc[nH]3)NC(=O)[C@@H](Cc3ccccc3)NC(=O)[C@@H]([C@H](C)CC)NC(=O)[C@@H](CCCN)NC2=O)[C@@H](C)CC)CS1", "note": "(X1-LE[d(aIle)][dK][dOrn][dI][dF][dH][dD][dN]; lactam 4-C)", "activity change, negative = inhibition": "2.25% [at 20.6 µM] (inactive)"},
      {"smiles": "COC1[C@@H](O[C@@H]2O[C@H](C)[C@@H](O[C@H]3C[C@@](C)(O)[C@H](OC(=O)CC(C)C)[C@H](C)O3)[C@H](N(C)C)[C@H]2O)[C@@H](CC=O)C[C@@H](C)[C@@H](O)/C=C/C=C/C[C@@H](C)OC(=O)C[C@H]1OC(C)=O", "note": "(some centres undefined)", "activity change, negative = inhibition": "0.454% [at 20.6 µM] (inactive)"},
      {"smiles": "CC(C)(C)c1ccc(CN2CCN(C(c3ccccc3)c3ccc(Cl)cc3)CC2)cc1", "note": "(centres undefined)", "Potency": "2820 nM (active)"},
      {"smiles": "O=C(O)c1cc(O)c2c(c1)[C@H]([C@H]1c3cc(C(=O)O)cc(O)c3C(=O)c3c(O[C@@H]4O[C@H](CO)[C@@H](O)[C@H](O)[C@H]4O)cccc31)c1cccc(O[C@@H]3O[C@H](CO)[C@@H](O)[C@H](O)[C@H]3O)c1C2=O", "activity change, negative = inhibition": "4.17% (inactive)"},
      {"smiles": "CNCC(O)c1ccc(OC(=O)C(C)(C)C)c(OC(=O)C(C)(C)C)c1", "note": "(centres undefined)", "activity change, negative = inhibition": "-7.91% [at 20.6 µM] (inactive)"},
      {"smiles": "CC1(C)C(\\C=C/C=C\\C=C/C=C2/N(CCCCS(=O)(=O)O)c3ccc4ccccc4c3C2(C)C)=[N+](CCCCS(=O)(=O)[O-])c2ccc3ccccc3c21", "activity change, negative = inhibition": "0.325% (inactive)"},
      {"smiles": "OCCN1CCN(CC/C=C2/c3ccccc3Sc3ccc(Cl)cc32)CC1", "Potency": "1580 nM (active)"},
      {"smiles": "CC[C@H]1OC(=O)C[C@@H](O)[C@H](C)[C@@H](O[C@@H]2O[C@H](C)[C@@H](O[C@H]3C[C@@](C)(O)[C@@H](O)[C@H](C)O3)[C@H](N(C)C)[C@H]2O)[C@@H](CC=O)C[C@@H](C)C(=O)/C=C/C(C)=C/[C@@H]1CO[C@@H]1O[C@H](C)[C@@H](O)[C@@H](OC)[C@H]1OC", "activity change, negative = inhibition": "11.2% (inactive)"},
      {"smiles": "CC(=O)OCC1=C(C(=O)O)N2C(=O)[C@@H](NC(=O)Cc3ccccc3)[C@H]2SC1", "activity change, negative = inhibition": "3.07% (inactive)"},
      {"smiles": "CC(C)C[C@H](NC(=O)[C@@H](Cc1c[nH]c2ccccc12)NC(=O)[C@H](Cc1ccc(O)cc1)NC(=O)[C@H](CO)NC(=O)[C@H](Cc1c[nH]c2ccccc12)NC(=O)[C@H](Cc1cnc[nH]1)NC(=O)[C@@H]1CCC(=O)N1)C(=O)N[C@@H](CCCN=C(N)N)C(=O)N1CCC[C@@H]1C(=O)NCC(N)=O", "activity change, negative = inhibition": "-6.85% (inactive)"},
      {"smiles": "CCCCC[C@H](O)/C=C/[C@H]1[C@H](O)CC(=O)[C@@H]1CCCCCCC(=O)O", "activity change, negative = inhibition": "22.1% [at 20.6 µM] (inactive)"},
      {"smiles": "CO[C@H]1O[C@@H]2O[C@@]3(C)CC[C@H]4[C@H](C)CC[C@@H]([C@H]1C)[C@@]24OO3", "activity change, negative = inhibition": "-0.525% (inactive)"},
      {"smiles": "CO[C@H]1C[C@H](O[C@@H]2/C(C)=C/C[C@@H]3C[C@@H](C[C@]4(CC[C@H](C)[C@@H](C5CCCCC5)O4)O3)OC(=O)[C@@H]3C=C(C)/C(=N/O)[C@H]4OC/C(=C\\C=C\\[C@@H]2C)[C@]43O)O[C@@H](C)[C@@H]1O", "activity change, negative = inhibition": "13.2% (inactive)"}
    ]}
  ]
}
